Drawing on PubChem BioAssay, this text covers z-score for 9 compounds.

Calls of active or inactive are those of the source. How the calls were made is not given here.

This test is described as follows: inhibitors of hydroxyurea-induced Chk1 phosphorylation, primary screen, imaging, HeLa, phospho-Chk1 antibody, percent positive cells (AID 1186). The following applies: hydroxyurea-induced phospho-Chk1 immunofluorescence imaging, higher = more signal.
In the case of `COC(=O)[C@@]1(Cc2ccc(F)cc2)[C@H]2c3cc(C(=O)N4CCCC4)n(CCSCCO)c3C[C@H]2CN1C(=O)c1ccccc1`, the z-score is 0.685 (inactive).
The result for `C[N+](C)(C)CCCC[C@@H]1NC(=O)[C@H]2C[C@@H](C(=O)NCCCCCN)[C@@H](c3ccc(O)cc3)N2C1=O` reads 0.932 (inactive); that for `COc1c(C)cc(-c2cc3c(c(CCc4ccccc4)n2)[Si](C(C)C)(C(C)C)O[C@H]3c2ccccc2)cc1C`, -0.0936 (inactive); that for `C=CCOC(=O)[C@H]1[C@@H]2C(=O)O[C@@H](c3ccccc3)[C@@H](c3ccccc3)N2[C@@H](c2ccc(OCCOC(=O)[C@H]3C[C@H]4C(=O)NCC(=O)N4[C@H]3c3ccc(O)cc3)cc2)[C@]12C(=O)Nc1ccccc12`, -0.374 (inactive).
Take `CCCCCCc1nc(Cc2cc(OC)c(OC)c(OC)c2)c(C)c2c1[Si](C(C)C)(C(C)C)OC2`: the z-score was -0.817 (inactive).
With `CC[C@H]1C2=C3C(CC[C@H]4C(OCc5ccc(F)cc5C(F)(F)F)OC[C@](C)([C@@H]34)N(C(=O)OC(C)(C)C)C2)C(COC(C)=O)C1COC(C)=O` (some centres undefined), the z-score was 0.127 (inactive).
Turning to `COCCOC(=O)N1C(=O)[C@@]2(c3cc(C#CCC(C(=O)OC)C(=O)OC)ccc31)[C@H](C(=O)N1CCc3cc(OC)c(OC)cc3C1)[C@H]1C(=O)O[C@H](c3ccccc3)[C@H](c3ccccc3)N1[C@@H]2c1ccccc1OCCO`, the z-score is -0.182 (inactive).
In the case of `C=C[C@@H](CO)NS(=O)(=O)c1ccc(Br)cc1`, the z-score was -0.734 (inactive).
Regarding `[N-]=[N+]=NCc1ccccc1[C@H]1OC(c2ccc(OCCCO)cc2)=N[C@@]1(Cc1ccccc1N=[N+]=[N-])C(N)=O`, the z-score was 0.052 (inactive).
